From PubChem BioAssay AID1259313 (Sanford-Burnham Center for Chemical Genomics, 2017)
The whole screen tested about 340,000 compounds, of which about 8,500 (2.5%) were called active. What follows is part of a selection rich in actives, with near analogues and random picks from the rest. Values without a mark were called inactive.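 How the source made its calls: active means melting temperature shift of at least 10% of the positive control shift, at one fixed dose; inactive means the rest.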

test system: Glutamate receptor ionotropic, NMDA 3A (GRIN3A) ligand-binding domain; experiment: NR3A LBD thermal stabilization by compounds – biophysical, differential scanning fluorimetry, uHTS, primary screen (AID 1259313); details: at 25 µM, hits give high values, 0% = protein alone, 100% = glycine-bound protein

| SMILES | Tm shift relative to glycine control |
| --- | --- |
| Cc1ccc(-c2nnc(SCC(=O)N/N=C/c3cccs3)n2-c2ccc(C)cc2)cc1 | -6.78% |
| C=CCNC(=O)c1ccccc1NC(=O)c1ccc(Cl)c(S(=O)(=O)Nc2cccc(C)c2C)c1 | 16% (active) |
| CN(CC(=O)Nc1ccccc1[N+](=O)[O-])Cc1ccc(Br)cc1 | -2.8% |
| COC(=O)COc1ccc2c(=O)c(Oc3ccccc3Br)coc2c1 | 17.5% (active) |
| C=CCSc1nsc(NC(=O)Nc2cccc(C(C)=O)c2)n1 | 15.6% (active) |
| COC(C(=O)NCc1ccccc1C)c1ccccc1 (configuration not stated) | -0.62% |
| O=C(/C=C/c1cn(-c2ccccc2)nc1-c1ccc2c(c1)OCCO2)NCCCN1CCOCC1 | -0.74% |
| COc1cccc(NC(C)=[N+](C)CCNS(=O)(=O)c2ccc(Cl)cc2)c1 | -3.14% |
| CCC(C(=O)NCCC(C)C)N(Cc1ccccc1Cl)C(=O)c1snc(C(N)=O)c1N (configuration not stated) | -0.19% |
| Cc1ccc(-c2cc(C(=O)N/N=C/C=C/c3ccccc3)n[nH]2)o1 | 19.9% (active) |
| COc1ccc(-c2csc3ncnc(N4CCN(S(=O)(=O)c5cccc(F)c5)CC4)c23)cc1 | -1.02% |
| COc1ccc(Cc2nnc(N/N=C/c3ccccc3O)[nH]c2=O)cc1OC | -2.87% |
| COc1ccc(Oc2coc3cc(OC(=O)c4cncc(Br)c4)ccc3c2=O)cc1 | -4.3% |
| CCC(CC)NC(=O)CSc1nnc(-c2c[nH]c3ccccc23)o1 | 1.71% |
| Cc1ccccc1NC(=O)c1ccc(COc2ccc3c(C)cc(=O)oc3c2)cc1 | 12% (active) |
| COC(=O)c1sc(N)c(C(=O)OC)c1COC(=O)CNS(=O)(=O)c1ccc(C)cc1 | 13.2% (active) |
| COc1ccc(C(=O)Nc2ccc(S(=O)(=O)NC(C)C)cc2)cc1 | 14% (active) |
| Cc1ccc(CNC(=O)CCNS(=O)(=O)c2ccc(Br)s2)cc1 | 0.52% |
| COc1ccccc1C(=O)NC(=O)COC(=O)C1CC1 | -1.81% |
| O=C(OCc1ccc(-c2ccccc2)cc1)c1cccc(O)c1 | 9.28% |
| COc1cc(CNC2CCCCC2)c(Br)cc1OC1CCCC1 | -0.72% |
| Cc1cc(=O)cc(C)[nH]1 | 13% (active) |
| CCc1cc(=O)oc2cc(C)cc(OC(C)C(=O)O)c12 (configuration not stated) | -0.34% |

| SMILES | Tm shift relative to glycine control |
| --- | --- |
| COc1cccc(N2CC(C(=O)NCc3n[nH]c(=O)c4ccccc34)CC2=O)c1 (configuration not stated) | -0.43% |
| FC(F)(F)c1cccc(NC(=S)Nc2cccc(Cl)c2)c1 | 15.7% (active) |
| COc1ccc(-c2nn(-c3ccccc3)cc2C(=O)Nc2nccs2)cc1OC | -1.92% |
| COc1ccc(CCC(=O)OCC(=O)Nc2ccc(C)c(S(=O)(=O)N(C)C)c2)cc1 | -3.89% |
| COC(=O)[C@H](Cc1ccccc1)NC(=O)Nc1ccc(S(N)(=O)=O)cc1 | -3.46% |
| O=C(COc1ccc(S(=O)(=O)Nc2cccc(C(F)(F)F)c2)cc1)N1CCOCC1 | -0.84% |
| COc1ccc(CC(=O)N/N=C/c2cc([N+](=O)[O-])cc(Br)c2O)cc1 | 7.97% |
| COc1ccc(OC)c(-c2csc(-c3cccs3)n2)c1 | 2.35% |
| O=C(Nc1ccc(-c2nnc(-c3ccccc3)o2)cc1)c1ccc(Br)o1 | 35.9% (active) |
| C/C(N)=C(/C#N)C(=O)COC(=O)c1cc(-c2cccc(Br)c2)nc2ccccc12 | 30.1% (active) |
| CCc1cc2c(SCC(=O)Nc3ncc(Cl)c(C)c3Cl)ncnc2s1 | -1.41% |
| CCN1CCN(c2nc(Nc3cc(OC)ccc3OC)nc(Nc3cc(OC)ccc3OC)n2)CC1 | -2.4% |
| CC(C)CCNC(=O)C(C)N(C(=O)Cn1nnc(-c2ccc(F)cc2)n1)C1CCCC1 (configuration not stated) | 22.9% (active) |
| O=C(NNC(=O)c1ccco1)Nc1ccccc1 | 1.84% |
| CC(=O)Nc1ccc(NC(=O)COc2ccc(S(=O)(=O)NC(C)c3ccccc3)cc2)cc1 (configuration not stated) | 0.44% |
| C=CCn1c(C23CC4CC(CC(C4)C2)C3)n[nH]c1=S | 0.44% |
| CCOc1cc(/C=C(/C#N)c2ccc(Cl)cc2)cc(Cl)c1OCC(=O)O | -1.37% |
| Cc1ccc(-c2cc(=O)[nH]c(NCc3ccccc3)n2)cc1 | -1.01% |
| Cc1nc(SCC(=O)N2CCc3ccccc3C2)c2c(C)c(C)sc2n1 | -0.44% |
| Cc1c(Nc2nc3ccccc3nc2NS(=O)(=O)c2cccs2)c(=O)n(-c2ccccc2)n1C | 0.52% |
| Cn1cccc1C(=O)OCC(=O)c1ccc(Br)s1 | 14% (active) |
| Cc1c(NC(=O)c2cc(-c3ccc(Cl)s3)nc3ccccc23)c(=O)n(-c2ccccc2)n1C | 1.05% |
| Cc1c(C=O)c2ccccc2n1CCOc1ccccc1 | -1.12% |

| SMILES | Tm shift relative to glycine control |
| --- | --- |
| C[C@@H](NC(=O)OC(C)(C)C)c1nnc(S(=O)(=O)Cc2ccccc2)o1 | 0% |
| Cc1ccc(C(=O)NNC(=O)c2ccncc2)cc1S(=O)(=O)N1CCCCC1 | -0.93% |
| CC(Oc1ccc(-c2ccccc2)c(F)c1)c1ccn(S(=O)(=O)c2cccc3ccccc23)n1 (configuration not stated) | 1.41% |
| Cc1ccc(-n2ncc3c(=O)[nH]cnc32)c(C)c1 | -2.15% |
| O=C(Nc1ccc(O)cc1)c1ccc(NC(=O)c2ccco2)cc1 | 25% (active) |
| Cc1noc(C)c1S(=O)(=O)Nc1ccc(C(=O)N2CCN(c3ccc(F)cc3)CC2)cc1 | -0.58% |
| O=C(Nc1nnc(SCc2c(Cl)cccc2Cl)s1)C1CCCO1 (configuration not stated) | 1.89% |
| Cc1cc(/C=C2/NC(=O)NC2=O)c(C)n1-c1cccnc1 | -4.95% |
| O=C(CNC(=O)c1ccco1)NNC(=O)c1ccc(Br)cc1 | 0.51% |
| O=C(C[C@H]1C[C@H](C(=O)N2CCOCC2)[C@@]2(CCC3CCCC3)c3[nH]c4ccc(Cl)cc4c3CCN2C1=O)NCc1ccco1 | 3% |
| Cc1cccc(NC(=O)C2CCN(C(=O)NC3CCCCC3)CC2)c1 | -0.18% |
| NC(=O)COc1ccc(C23CC4CC(CC(C4)C2)C3)cc1 | 1.05% |
| CCOc1ccccc1N1CCN(C(=O)COc2ccc3c(C)cc(=O)oc3c2)CC1 | -4.48% |
| CCOc1ccc(N/C(N)=N/c2nc(C)c(C)c(=O)[nH]2)cc1 | 2.12% |
| C[C@H](O)[C@@H]1C(=O)N2CCc3ccc(N4CCOCC4)cc3[C@@H]2C[C@@H]1N(C)C(=O)C(C)(C)C | -1.15% |
| CCNS(=O)(=O)c1ccc(NC(=O)Nc2cccc(OC)c2)cc1 | 29.6% (active) |
| CCOC(=O)N1CCN(S(=O)(=O)c2ccc(Br)cc2)CC1 | -0.87% |
| C=CCc1cccc2cc(C(=O)N3CCN(C(=O)OCC)CC3)c(=O)oc12 | -2.65% |
| Clc1cc(-c2ccc(/C=N/n3cnnc3)o2)ccc1Br | -26.7% |
| O=C(CN1CCc2ccccc21)NC(c1ccccc1)c1ccccc1 | -10.2% |
| Cc1ccc(N(C(=O)C(F)(F)F)C(C(=O)NC2CCCCC2)c2ccncc2)cc1C (configuration not stated) | -1.17% |
| Cc1ccc(C(=O)NNC(=O)c2cccs2)cc1 | 0.08% |
| CCCN(C(=O)CSc1nnc(N)s1)c1c(N)n(Cc2ccccc2)c(=O)[nH]c1=O | 5.76% |

| SMILES | Tm shift relative to glycine control |
| --- | --- |
| Cc1ccc(SCc2c(C(=O)N/N=C/C3CC=CCC3)nnn2-c2nonc2N)cc1 (configuration not stated) | 85.4% (active) |
| Brc1ccc(-c2csc(N/N=C/c3ccc4c(c3)OCO4)n2)cc1 | 23.4% (active) |
| COc1cc(/C=C/CNC[C@H]2O[C@@H](n3cnc(C(N)=O)n3)[C@H](O)[C@@H]2O)ccc1O | -1.5% |
| Cc1noc(C)c1S(=O)(=O)NCCc1ccc(S(N)(=O)=O)cc1 | 5.94% |
| Cc1ccc(OCC(=O)Nc2ccc(NC(=O)c3cccs3)cc2)c(C)c1 | 0.85% |
| Cc1cccc(NC(=O)C(C)SCc2ccccc2)c1 (configuration not stated) | 1.98% |
| Cc1ccccc1NCC(=O)N/N=C\c1ccc([N+](=O)[O-])s1 | 11.5% (active) |
| Cn1c(SCC(=O)Nc2cccc(NC(=O)c3cccs3)c2)nnc1-c1ccncc1 | 2.57% |
| Cc1ccc2occ(/C=N/NC(=O)c3ccccc3C)c(=O)c2c1 | -0.75% |
| O=C(COc1ccc(-n2cnnn2)cc1)Nc1ccccc1Cl | -3.66% |
| CCOc1ccc(C(CCc2ccccc2)NC(=O)c2ccc(OC)c(OC)c2)cc1OCC (configuration not stated) | -0.18% |
| O=C(Nc1cccc(Cl)c1)c1cc([N+](=O)[O-])ccc1N1CCN(CCO)CC1 | 3.77% |
| Cc1noc(C)c1S(=O)(=O)N(C)Cc1ccccc1 | -2.24% |
| CCOc1ccc(NC(=O)CN(C)C(=O)COc2cccc(CC)c2)cc1OCC | 3.14% |
| CN(NS(=O)(=O)c1cccs1)c1ncc(C(F)(F)F)cc1Cl | -0.95% |
| C#CCOCCOCCOCCNc1nc(N2CCN(C(=O)[C@H](CCCCN)n3cc(CCC(=O)O)nn3)CC2)nc(N2CCN(C(=O)[C@H](CCCCN)n3cc(CC(C)O)nn3)CC2)n1 (some centres not stated) | 1.78% |
| COc1ccc2nc(NC(=O)c3ccc(Br)s3)sc2c1 | 31.3% (active) |
| COc1ccc(NC(=S)Nc2ccc(S(N)(=O)=O)cc2)c(C)c1 | -1.86% |
| CCOC(=O)NNc1cc(C(F)(F)F)ccn1 | 0% |
| O=C(Nc1ccc2c(c1)CCC2)c1cccc(S(=O)(=O)Nc2ccccc2Cl)c1 | 14.9% (active) |
| CCC(=O)N(C)C(c1ccccc1Cl)c1nnnn1-c1c(C)cccc1C (configuration not stated) | 38.2% (active) |
| CC(C)Cn1cnc2c(SCc3ccc(Cl)cc3)nc(N)nc21 | -6.54% |
| Cc1ccc(C2=NN(C)c3nc4ccccc4n3C2)cc1 | -0.88% |
